# In ChEMBL document CHEMBL3988442, “University of Dundee, Small-Polar-MMV Screening Library” (2021):
# Out of some 48,000 compounds screened, about 13,000 (27%) showed an effect of 50% or more. The list shows a part of the results.
# System: Wolbachia pipientis
# Test: Anti-Wolbachia Cell-Based Screen
# Format: functional
# Design: scale not given: in the data most compounds retested in dose-response had high values
# Conditions: 5 µM
row,Compound,Percent Effect
1,Cc1cnn(CCNCCCOc2ccc3c(c2)OCO3)c1,2.747%
2,CC(C)(C)OC(=O)N1CSC[C@@H]1C(=O)NCc1ccsc1,-2.991%
3,CN1CCn2c(-c3ccccc3)cnc2C12CCN(CC1CC1)CC2.O=C(O)C(F)(F)F.O=C(O)C(F)(F)F.O=C(O)C(F)(F)F,-7.532%
4,COCC1c2nnn(C)c2CCN1C(=O)CCc1cccc(OC)c1 (stereo not given),104.7%
5,CC(C#N)CNC(=O)Nc1ccc(-c2ccc[nH]2)cc1 (stereo not given),-13.54%
6,Cc1ccc(CN2CCCC(c3nn(C)c4nccnc34)C2)s1 (stereo not given),125.3%
7,O=C(C1CCOC1)N1C[C@H]2CN(Cc3ccncc3)C(=O)[C@H]2C1.O=C(O)C(F)(F)F (stereo not given in full),94.79%
8,c1coc(-c2nnc([C@H]3CCN(Cc4ccc5c(c4)OCO5)C3)o2)c1,-14.45%
9,CNC(=O)c1cccc(CNC(C)c2ccc(F)cc2N(C)C)c1 (stereo not given),2.761%
10,CS(=O)(=O)N1C[C@@H]2CC[C@H](C1)N(CCC(=O)NCc1ccco1)C2,6.139%
11,CC(C)c1cc(C(=O)N2CCN(c3ccc(F)c(Cl)c3)CC2)n(C)n1,-4.845%
12,CS(=O)(=O)N1CCCC(c2cncc(Nc3ccccn3)n2)C1 (stereo not given),103.2%
13,CCOCCCNCc1cc2c(C)cc(C)cc2n2c(=O)n(C)nc12,119.1%
14,OC(COCc1ccc(Cl)cc1)CN1CCC(c2ccn[nH]2)CC1 (stereo not given),-1.567%
15,O=C1CC2(CCN(Cc3ncc[nH]3)CC2)CN1Cc1cc(F)cc(F)c1,5.031%
16,CC(C)(C)C(O)CN1CCN(CC(=O)NCC(F)(F)F)CC1 (stereo not given),8.391%
17,OCC1CCCN1c1cc(N2CCC(OC3CCCC3)CC2)ncn1 (stereo not given),10.66%
18,OC(CNCCn1cccn1)COc1ccc(Br)cc1 (stereo not given),2.37%
19,CC(CCSc1ccccc1)N1CCN(C(=O)c2ccccc2O)CC1 (stereo not given),4.975%
20,Cc1nnsc1CN1CC[C@@](O)(C2CCC2)[C@H](C)C1,-20.69%
21,O=C(NCc1cccc(F)c1)NCC(O)c1cccc(F)c1 (stereo not given),96.97%
22,O=C(O)C(F)(F)F.O=C([C@H]1CCCO1)N1CCCC2(COCCN(c3ccccc3)C2)C1 (stereo not given in full),121.5%
23,CCCC1CCCN(Cc2csc(-c3cnn(C)c3)n2)CC1 (stereo not given),-16.04%
24,O=C(c1ccoc1)N1CCC2(C1)CN(c1ncc(F)cn1)C2,0.03212%
25,O=C(NCCc1cccnc1)c1ccc2nccn2c1,-5.38%

row,Compound,Percent Effect
1,CC(CNC(=O)N1CCN(CC(F)F)CC1)Cc1cccs1 (stereo not given),5.816%
2,O=C(c1ccc2cccnc2n1)N(Cc1ccsc1)CC1CCCO1 (stereo not given),-29.46%
3,O=C1NCCN1CCNCC1(O)CCCN(CCC2CCCCC2)C1=O (stereo not given),-3.271%
4,CCN(CC)CCNCc1cc(O)c2cc(C)ccc2n1,11.73%
5,CC(C)c1noc(CS(=O)(=O)CC(=O)NCCOc2ccccc2)n1,13.06%
6,Cc1ccc(OCC2CCCN(c3nc(CO)cs3)C2)cc1 (stereo not given),87.49%
7,COCCn1cncc1CN1CCCC(C)(c2ccccc2)C1 (stereo not given),-12.89%
8,CNC(=O)c1cccc(C2CNCCN2C(=O)c2cccc(F)c2)c1.Cl (stereo not given),87.98%
9,COCCN(C)C[C@@H]1CN(C(=O)c2cccc(C(F)(F)F)c2)C[C@@H]1CO,-9.662%
10,CCn1nc(C(=O)N2CCCC2c2noc(C)n2)ccc1=O (stereo not given),2.469%
11,Cc1nsc(NC(=O)NC2CCN(C)CC2)n1,-30.6%
12,COc1ccc2c(C)c(C(=O)NCCCc3csc(N)n3)oc2c1,-14.38%
13,CS(=O)(=O)NCCCNc1ccc(C(F)(F)F)cc1C#N,-7.983%
14,Cc1occc1C(=O)N1C[C@H]2CCCC(OCc3cccnc3)[C@H]2C1.O=C(O)C(F)(F)F (stereo not given in full),-5.108%
15,Cc1ncsc1CCN(C)Cc1cc2n(n1)CCN(S(C)(=O)=O)C2,0.3281%
16,Cc1ncsc1C(=O)N1CCC(O)(Cn2c(C)cc3ccncc32)CC1,102%
17,CCc1c(C)nc2n(c1=O)CC(C(=O)NCc1cccs1)CS2 (stereo not given),101.3%
18,CCc1nc(CN2CCCN(c3ncnc4ccsc34)CC2)no1,-84.77%
19,O=C(CCCc1nc(C2CC2)no1)N1CCCC(c2ccn[nH]2)C1 (stereo not given),-3.493%
20,C[S+]([O-])CCNC(=O)Nc1cc(F)ccc1-n1cccn1 (stereo not given),-7.044%
21,CCc1csc(NC(=O)NCc2ccccn2)n1,-8.56%
22,O=C(O)C(F)(F)F.O=C(O)C(F)(F)F.c1cc2c(cc1CN1C[C@@H]3COC[C@@H](N4CCCC4)[C@@H]3C1)OCO2,5.593%
23,O=C(NC1CC1)C1CCCN1c1ncnc2ccsc12 (stereo not given),-11.59%
24,OCc1cc2ccccc2nc1NCC1(O)CCC1,2.986%
25,CN(C)CCNc1ccc(-c2nc(-c3ccccc3F)no2)cn1,-20.15%
